Experimental data published in the antibiotic and cytotoxicity screens of Wong et al. (2023).
In all, about 39,000 compounds went through this assay and about 1,500 (3.8%) were called active. Only a selection was taken, and actives are over-represented in it overall.

These molecules were tested on HSkMC (human skeletal muscle cells) (assay: cytotoxicity call (relative viability < 0.9)). Conditions: 10 µM.

SMILES	cytotoxicity call
Cc1c(-c2c(-c3ccc(F)o3)sc3ncnc(O[C@H](Cc4ccccc4OCc4ccnn4CC(F)(F)F)C(=O)O)c23)ccc(OCCN2CCN(C)CC2)c1Cl	active
Cc1ccc(S(=O)(=O)N(C)C[C@@H]2Oc3ccc(NS(=O)(=O)c4ccc(F)cc4)cc3CC(=O)N([C@@H](C)CO)C[C@@H]2C)cc1	inactive
C[C@H]1CN([C@@H](C)CO)C(=O)c2cc(/C=C/c3ccccc3)cnc2O[C@@H]1CN(C)S(=O)(=O)c1cn(C)cn1	inactive
O=C(C[C@H]1C[C@H]2c3cc(NS(=O)(=O)c4ccccc4)ccc3O[C@H]2[C@H](CO)O1)NCC(F)(F)F	inactive
C[C@H](CO)N1C[C@H](C)[C@@H](CN(C)C(=O)NC2CCCCC2)Oc2c(NC(=O)Nc3ccc(C(F)(F)F)cc3)cccc2C1=O	inactive
O=C(C[C@H]1C[C@@H]2c3cc(NS(=O)(=O)c4ccc(F)cc4)ccc3O[C@@H]2[C@@H](CO)O1)N1CCOCC1	inactive
O=C(CN1CCOCC1)NCC[C@@H]1CC[C@H](NS(=O)(=O)c2ccc(Cl)cc2)[C@@H](CO)O1	inactive
O=C(Nc1ccc(Oc2ccc(Cl)cc2)c(Cl)c1)c1cc(I)cc(I)c1O	active
C[C@H](CO)N1C[C@H](C)[C@H](CN(C)Cc2ccc(Oc3ccccc3)cc2)Oc2cc(-c3ccncc3)ccc2S1(=O)=O	inactive
C[C@H]1CN([C@@H](C)CO)C(=O)c2cc(-c3ccc(C(=O)N(C)C)cc3)cnc2O[C@@H]1CN(C)C(=O)c1ccncc1	inactive
C[C@@H]1CN([C@@H](C)CO)C(=O)Cc2cc(NC(=O)Nc3ccc(C(F)(F)F)cc3)ccc2O[C@@H]1CN(C)C(=O)Nc1ccc(F)cc1	active
COc1ccc(CN(C)C[C@H]2OCCCC[C@@H](C)Oc3ccc(NS(=O)(=O)c4ccc(OC)cc4)cc3C(=O)N([C@@H](C)CO)C[C@H]2C)cc1	inactive
C[C@@H]1CN([C@@H](C)CO)C(=O)Cc2cc(NC(=O)CCN3CCOCC3)ccc2O[C@H]1CN(C)C(=O)NC1CCCCC1	inactive
O=C(C[C@@H]1CC[C@H]2[C@@H](COC[C@H](O)CN2C(=O)c2ccccc2)O1)N1CCOCC1	inactive
CC(C)NC(=N)NC(=N)Nc1ccc(Cl)cc1.Cl	inactive
O=C(O)c1ccc(C(=O)O)nc1	inactive
C[C@@H]1CCCCO[C@H](CN(C)S(C)(=O)=O)[C@@H](C)CN([C@@H](C)CO)C(=O)c2cc(NS(=O)(=O)c3ccc(F)cc3)ccc2O1	inactive
C[C@H](CO)N1C[C@H](C)[C@@H](CN(C)Cc2ccc(Cl)c(Cl)c2)Oc2ccc(NC(=O)CCC(F)(F)F)cc2CC1=O	inactive
C[C@H](CO)N1C[C@H](C)[C@@H](CN(C)Cc2ccc(C(F)(F)F)cc2)Oc2ccc(NC(=O)Nc3ccc4c(c3)OCO4)cc2C1=O	inactive
C[C@@H]1CN([C@@H](C)CO)C(=O)c2cc(NC(=O)Nc3ccccc3)ccc2O[C@H]1CN(C)C(=O)Nc1ccc(C(F)(F)F)cc1	inactive
COc1ccc(C#Cc2cnc3c(c2)C(=O)N([C@H](C)CO)C[C@H](C)[C@H](CN(C)CC2CCOCC2)O3)cc1	inactive
C[C@H]1CCCCO[C@H](CN(C)Cc2ccc(C(F)(F)F)cc2)[C@@H](C)CN([C@@H](C)CO)C(=O)c2cc(NC(=O)NC3CCCCC3)ccc2O1	inactive
C[C@@H]1CCCCO[C@H](CN(C)Cc2ccc(C(F)(F)F)cc2)[C@H](C)CN([C@H](C)CO)C(=O)c2cc(NC(=O)Nc3ccc(C(F)(F)F)cc3)ccc2O1	active

SMILES	cytotoxicity call
C[C@@H]1CN([C@H](C)CO)C(=O)c2cccc(NC(=O)NC3CCCCC3)c2O[C@@H]1CN(C)C(=O)Nc1ccc(C(F)(F)F)cc1	inactive
C=CC(C)(C)c1[nH]c2ccccc2c1C1=C(O)C(=O)C(c2c[nH]c3c(CC=C(C)C)cccc23)=C(O)C1=O	active
C[C@@H]1CN([C@H](C)CO)C(=O)c2cccc(NC(=O)Nc3ccc4c(c3)OCO4)c2O[C@H]1CN(C)Cc1ccc(-c2ccccc2)cc1	inactive
C[C@@H]1CN([C@H](C)CO)C(=O)c2cc(NC(=O)Nc3ccc(C(F)(F)F)cc3)ccc2O[C@H]1CN(C)Cc1ccc(-c2ccccc2)cc1	active
C=CCOC(=O)[C@@H]1[C@H]2C(=O)O[C@H](c3ccccc3)[C@H](c3ccccc3)N2[C@H](c2ccc(OCCOC(=O)[C@H]3C[C@H]4C(=O)N[C@@H](CCCCN(C)C)C(=O)N4[C@H]3c3cccc(OCCO)c3)cc2)[C@@]12C(=O)Nc1ccc(I)cc12	inactive
O=C(O)c1cc2sccc2s1	inactive
C[C@@H]1CN([C@@H](C)CO)C(=O)c2cccc(NS(=O)(=O)c3cn(C)cn3)c2O[C@H]1CN(C)C(=O)Nc1ccccc1	inactive
O=C(Nc1ccc(Cl)cc1C(=O)c1ccc(Cl)cc1)c1cc(Br)ccc1NS(=O)(=O)c1ccc(Cl)cc1	inactive
C[C@@H]1CN([C@@H](C)CO)C(=O)c2cc(NC(=O)Nc3ccc(C(F)(F)F)cc3)ccc2O[C@H]1CN(C)S(=O)(=O)c1ccc(F)cc1	inactive
Cc1noc(C)c1NC(=O)Nc1ccc2c(c1)C(=O)N([C@@H](C)CO)C[C@H](C)[C@@H](CN(C)C(=O)Nc1ccc3c(c1)OCO3)OCCCC[C@H](C)O2	inactive
CCc1c(Cl)c(O)c(Cl)c(O)c1C(=O)O[C@H]1[C@H](O)[C@H](OC)[C@H](OC/C2=C\C=C\C[C@H](O)/C(C)=C/[C@H](CC)[C@@H](O[C@@H]3OC(C)(C)[C@@H](OC(=O)C(C)C)[C@H](O)[C@@H]3O)/C(C)=C/C(C)=C/C[C@@H]([C@@H](C)O)OC2=O)O[C@@H]1C	active
C[C@H]1CCCCO[C@H](CN(C)Cc2ccc(Cl)c(Cl)c2)[C@@H](C)CN([C@@H](C)CO)C(=O)c2cc(NS(=O)(=O)c3ccc(F)cc3)ccc2O1	active
O=C(CCCCCNC(=O)OCc1ccc(CO[C@H]2C[C@@H](c3csc4ccccc34)C=C(C(=O)N3CCN(Cc4ccccc4)CC3)O2)cc1)NO	inactive
CCc1nccn1CC(=O)N[C@H]1C[C@@H](C(=O)OC)N(C)C1	inactive
COc1ccc(S(=O)(=O)N2C[C@@H](O)COC[C@H]3O[C@@H](CC(=O)NCCCN(C)C)CC[C@@H]32)cc1	inactive
C=CC[C@@H](CC(=O)N(CCO)Cc1ccccc1)C(=O)N[C@H](COC(=O)[C@@H](CC=C)CC(=O)OC(C)(C)C)Cc1c[nH]c2ccccc12	inactive
COc1ccc(CN(C)C[C@@H]2OCCCC[C@H](C)Oc3ccc(NC(=O)NC4CCCCC4)cc3C(=O)N([C@@H](C)CO)C[C@H]2C)cc1	inactive
C[C@H](CO)N1C[C@H](C)[C@H](CN(C)C(=O)Nc2cccc3ccccc23)OCCCC[C@H](C)Oc2ccc(NS(=O)(=O)c3cn(C)cn3)cc2C1=O	inactive
C[C@@H]1CN([C@H](C)CO)C(=O)c2cccc(NC(=O)Nc3ccccc3)c2O[C@@H]1CN(C)Cc1ccc(C(=O)Nc2ccccc2N)cc1	inactive
C[C@H](CO)N1C[C@H](C)[C@@H](CN(C)Cc2ccc(Cl)c(Cl)c2)Oc2ccc(NC(=O)Nc3ccc(C(F)(F)F)cc3)cc2C1=O	active
C=CCN1C(=O)[C@@]2(O[C@@H](CCn3cc([C@H](O)c4ccccc4)nn3)[C@H]([Si](C)(C)c3ccc(OC)cc3)[C@H]2C)c2cc(N3C(=O)c4cccc5cccc3c45)ccc21	inactive
CCS(=O)(=O)N1C[C@]2(C1)CN([C@@H](CO)c1c2c2ccc(cc2n1C)OC)C(=O)Nc1cccc(c1)F	inactive
CCCCN(CCCC)CCCOC(=O)c1ccc(N)cc1.O=S(=O)(O)O	inactive

SMILES	cytotoxicity call
Nc1ccc2cc3ccc(N)cc3nc2c1.O=S(=O)(O)O	active
Cc1noc(C)c1NC(=O)N(C)C[C@@H]1OCCCC[C@@H](C)Oc2ccc(NC(=O)Nc3cccc4ccccc34)cc2C(=O)N([C@H](C)CO)C[C@@H]1C	inactive
C[C@@H]1CCCCO[C@@H](CN(C)C(=O)Nc2ccc(C(F)(F)F)cc2)[C@@H](C)CN([C@H](C)CO)C(=O)c2cc(NC(=O)Cc3ccccc3)ccc2O1	inactive
C[C@@H]1CN([C@@H](C)CO)C(=O)Cc2cc(NC(=O)Nc3ccc(C(F)(F)F)cc3)ccc2O[C@@H]1CN(C)Cc1ccncc1	inactive
COc1ccc(CN(C)C[C@@H]2OCCCC[C@H](C)Oc3ccc(NC(=O)c4ccccc4)cc3C(=O)N([C@H](C)CO)C[C@H]2C)cc1	inactive
COc1ccc2c3c(n(c2c1)C)[C@@H](CO)N(C[C@]13CN(C1)C(=O)C)C(=O)CN1CCOCC1	inactive
C[C@H]1CN([C@@H](C)CO)C(=O)Cc2cc(NS(=O)(=O)c3ccccc3)ccc2O[C@H]1CN(C)Cc1ccc(Oc2ccccc2)cc1	inactive
C[C@H]1CN([C@@H](C)CO)C(=O)Cc2cc(NC(=O)Nc3ccccc3)ccc2O[C@@H]1CN(C)Cc1ccc(C(F)(F)F)cc1	active
COCC(=O)Nc1ccc2c(c1)C(=O)N(C)C[C@@H](OC)[C@H](C)CN(C(=O)CN1CCOCC1)[C@H](C)CO2	inactive
C[C@H]1CN([C@@H](C)CO)C(=O)c2cc(NC(=O)Nc3ccc(C(F)(F)F)cc3)ccc2O[C@@H]1CN(C)C(=O)Nc1ccccc1	inactive
COc1ccc(S(=O)(=O)Nc2ccc3c(c2)C(=O)N([C@@H](C)CO)C[C@@H](C)[C@@H](CN(C)C(=O)Nc2ccccc2)OCCCC[C@@H](C)O3)cc1	inactive
O=C(N[C@@H](c1ccc(-c2ccccc2)cc1)c1cnccn1)C1CCN(Cc2cccc(C(F)(F)F)c2)CC1	inactive
C[C@H](CO)N1C[C@H](C)[C@@H](CN(C)C(=O)Nc2cccc3ccccc23)Oc2c(NS(=O)(=O)c3cccs3)cccc2C1=O	inactive
C/C=C1\[C@@H](O[C@H]2O[C@@H](CO)[C@@H](O)[C@@H](O)[C@@H]2O)OC=C(C(=O)OC)[C@H]1CC(=O)OC[C@H]1[C@H](C)[C@H](OC(=O)C[C@@H]2C(C(=O)OC)=CO[C@H](O[C@H]3O[C@@H](CO)[C@@H](O)[C@@H](O)[C@@H]3O)/C2=C\C)C[C@@H]1[C@H](CO)COC(=O)C[C@@H]1C(C(=O)OC)=CO[C@@H](O[C@H]2O[C@@H](CO)[C@@H](O)[C@@H](O)[C@@H]2O)/C1=C\C	inactive
O=C(C[C@@H]1CC[C@H]2[C@@H](COC[C@H](O)CN2S(=O)(=O)c2ccccc2)O1)NCCN1CCCC1	inactive
CCOC(=O)c1c(CN2CCN(Cc3ccccc3)CC2)n(-c2ccccc2)c2cc(Br)c(O)cc12	inactive
O=C(C[C@H]1CC[C@H]2[C@@H](COC[C@H](O)CN2C(=O)c2ccccc2)O1)N1CCOCC1	inactive
CCCCCCCCC(=O)O	inactive
C[C@@H]1CN([C@H](C)CO)C(=O)Cc2cc(NC(=O)Nc3ccccc3)ccc2O[C@H]1CN(C)S(=O)(=O)c1cn(C)cn1	inactive
C[C@H]1CN([C@@H](C)CO)C(=O)c2cc(C#Cc3ccccn3)cnc2O[C@@H]1CN(C)C(=O)c1cnccn1	inactive
CCN1C(C)(C)CC(Oc2ccc(C(=O)Nc3ccc(NC(=O)Nc4cc(C(C)(C)C)on4)cc3)nc2)CC1(C)C	active
C[C@@H]1CN([C@@H](C)CO)C(=O)Cc2cc(NC(=O)Nc3ccc(F)cc3)ccc2O[C@@H]1CN(C)CC1CCCCC1	inactive
COC(=O)c1ccc(O)cc1	inactive
